According to the supplement of paper PMC4466140:

How the values were obtained:
Assay in all cases: SPOT peptide array binding signal intensity (averaged, normalized) (arbitrary units (background-subtracted, floor 0; scale differs between SH3 domains)); higher = stronger binding of the SH3 domain to the peptide
AgAbp1 = target: AgAbp1
In short: (§1)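 Binding signal is given in arbitrary units that differ between domains and is the normalized, background-subtracted spot intensity averaged across replicates. Each GST-SH3 fusion from one of four yeast species was made in E. coli BL21(DE3), purified on glutathione Sepharose and incubated at 10 μg/ml overnight at 4°C on cellulose-bound synthetic 15-mer peptides in which cysteines were replaced by serines. Detection used anti-GST antibody, an HRP anti-mouse secondary and luminol, followed by imaging and Genespotter quantification.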

AgBbc1 = target: AgBbc1
In short: as §1

AgBem1-D1 = target: AgBem1-D1
In short: as §1

AgBzz1-D1 = target: AgBzz1-D1
In short: as §1

AgBzz1-D2 = target: AgBzz1-D2
In short: as §1

AgCyk3 = target: AgCyk3
In short: as §1

AgFus1 = target: AgFus1
In short: as §1

AgHof1 = target: AgHof1
In short: as §1

AgHse1 = target: AgHse1
In short: as §1

AgLsb1 = target: AgLsb1
In short: as §1

AgLsb4 = target: AgLsb4
In short: as §1

AgMyo5 = target: AgMyo5
In short: as §1

AgNbp2 = target: AgNbp2
In short: as §1

AgRvs167 = target: AgRvs167
In short: as §1

AgSho1 = target: AgSho1
In short: as §1

AgSla1-D1-D2 = target: AgSla1-D1-D2
In short: as §1

AgSla1-D3 = target: AgSla1-D3
In short: as §1

CaAbp1-D1 = target: CaAbp1-D1
In short: as §1

CaAbp1-D2 = target: CaAbp1-D2
In short: as §1

CaBbc1 = target: CaBbc1
In short: as §1

CaBem1-D1 = target: CaBem1-D1
In short: as §1

CaBzz1-D1 = target: CaBzz1-D1
In short: as §1

CaBzz1-D2 = target: CaBzz1-D2
In short: as §1

CaCyk3 = target: CaCyk3
In short: as §1

CaFus1 = target: CaFus1
In short: as §1

CaHof1 = target: CaHof1
In short: as §1

CaHse1 = target: CaHse1
In short: as §1

CaLsb1 = target: CaLsb1
In short: as §1

CaLsb4 = target: CaLsb4
In short: as §1

CaMyo5 = target: CaMyo5
In short: as §1

CaNbp2 = target: CaNbp2
In short: as §1

CaRvs167 = target: CaRvs167
In short: as §1

CaRvs167-3 = target: CaRvs167-3
In short: as §1

CaSho1 = target: CaSho1
In short: as §1

CaSla1-D1-D2 = target: CaSla1-D1-D2
In short: as §1

CaSla1-D3 = target: CaSla1-D3
In short: as §1

ScAbp1 = target: ScAbp1
In short: as §1

ScBbc1 = target: ScBbc1
In short: as §1

ScBem1-D1 = target: ScBem1-D1
In short: as §1

ScBzz1-D1 = target: ScBzz1-D1
In short: as §1

ScBzz1-D2 = target: ScBzz1-D2
In short: as §1

ScCyk3 = target: ScCyk3
In short: as §1

ScFus1 = target: ScFus1
In short: as §1

ScHof1 = target: ScHof1
In short: as §1

ScHse1 = target: ScHse1
In short: as §1

ScLsb1 = target: ScLsb1
In short: as §1

ScLsb2 = target: ScLsb2
In short: as §1

ScLsb3 = target: ScLsb3
In short: as §1

ScLsb4 = target: ScLsb4
In short: as §1

ScMyo3 = target: ScMyo3
In short: as §1

ScMyo5 = target: ScMyo5
In short: as §1

ScNbp2 = target: ScNbp2
In short: as §1

ScPex13 = target: ScPex13
In short: as §1

ScRvs167 = target: ScRvs167
In short: as §1

ScSho1 = target: ScSho1
In short: as §1

ScSla1-D1-D2 = target: ScSla1-D1-D2
In short: as §1

ScSla1-D3 = target: ScSla1-D3
In short: as §1

SpAbp1-D1 = target: SpAbp1-D1
In short: as §1

SpBbc1 = target: SpBbc1
In short: as §1

SpBzz1-D1 = target: SpBzz1-D1
In short: as §1

SpBzz1-D2 = target: SpBzz1-D2
In short: as §1

SpCyk3 = target: SpCyk3
In short: as §1

SpHof1 = target: SpHof1
In short: as §1

SpHof1-2 = target: SpHof1-2
In short: as §1

SpHof1-3 = target: SpHof1-3
In short: as §1

SpHse1 = target: SpHse1
In short: as §1

SpLsb1 = target: SpLsb1
In short: as §1

SpLsb4 = target: SpLsb4
In short: as §1

SpMyo1 = target: SpMyo1
In short: as §1

SpNbp2 = target: SpNbp2
In short: as §1

SpPex13 = target: SpPex13
In short: as §1

SpRvs167 = target: SpRvs167
In short: as §1

SpSla1-D1-D2 = target: SpSla1-D1-D2
In short: as §1

SpSla1-D3 = target: SpSla1-D3
In short: as §1

Which “SPOT peptide array binding signal intensity” value (AgAbp1) does the source give for LPMNIQPDLPPRKIM here?
Its value is 11.5.

And the “SPOT peptide array binding signal intensity” value (AgBbc1)?
The value was 73.8.

And the “SPOT peptide array binding signal intensity” value (AgBem1-D1)?
The value was 263.

What about the “SPOT peptide array binding signal intensity” value (AgBzz1-D1) of the same binder?
Its value is at most 0.

What about the “SPOT peptide array binding signal intensity” value (AgBzz1-D2) of the same binder?
The value was 5.

And the “SPOT peptide array binding signal intensity” value (AgCyk3)?
Its value is 6.

What about the “SPOT peptide array binding signal intensity” value (AgFus1) of the same binder?
Its value is 301.

And the “SPOT peptide array binding signal intensity” value (AgHof1)?
The value was 109.

What about the “SPOT peptide array binding signal intensity” value (AgHse1) of the same binder?
Its value is 139.

What about the “SPOT peptide array binding signal intensity” value (AgLsb1) of the same binder?
The value was 904.

And the “SPOT peptide array binding signal intensity” value (AgLsb4)?
Its value is 3030.

And the “SPOT peptide array binding signal intensity” value (AgMyo5)?
Its value is at most 0.

What about the “SPOT peptide array binding signal intensity” value (AgNbp2) of the same binder?
The value was 152.

And the “SPOT peptide array binding signal intensity” value (AgRvs167)?
Its value is 525.

And the “SPOT peptide array binding signal intensity” value (AgSho1)?
The value was 218.

And the “SPOT peptide array binding signal intensity” value (AgSla1-D1-D2)?
Its value is at most 0.

What about the “SPOT peptide array binding signal intensity” value (AgSla1-D3) of the same binder?
The value was 2.5.

What about the “SPOT peptide array binding signal intensity” value (CaAbp1-D1) of the same binder?
Its value is 63.5.

What about the “SPOT peptide array binding signal intensity” value (CaAbp1-D2) of the same binder?
Its value is 59.5.

And the “SPOT peptide array binding signal intensity” value (CaBbc1)?
Its value is 423.

What about the “SPOT peptide array binding signal intensity” value (CaBem1-D1) of the same binder?
The value was 42.

What about the “SPOT peptide array binding signal intensity” value (CaBzz1-D1) of the same binder?
Its value is 290.

What about the “SPOT peptide array binding signal intensity” value (CaBzz1-D2) of the same binder?
The value was 98.2.

And the “SPOT peptide array binding signal intensity” value (CaCyk3)?
Its value is 15.

And the “SPOT peptide array binding signal intensity” value (CaFus1)?
The value was 1460.

What about the “SPOT peptide array binding signal intensity” value (CaHof1) of the same binder?
The value was at most 0.

What about the “SPOT peptide array binding signal intensity” value (CaHse1) of the same binder?
Its value is 224.

What about the “SPOT peptide array binding signal intensity” value (CaLsb1) of the same binder?
The value was 16.2.

And the “SPOT peptide array binding signal intensity” value (CaLsb4)?
The value was 7000.

And the “SPOT peptide array binding signal intensity” value (CaMyo5)?
Its value is 60.

And the “SPOT peptide array binding signal intensity” value (CaNbp2)?
Its value is 410.

And the “SPOT peptide array binding signal intensity” value (CaRvs167)?
The value was 1050.

And the “SPOT peptide array binding signal intensity” value (CaRvs167-3)?
Its value is 0.5.

And the “SPOT peptide array binding signal intensity” value (CaSho1)?
Its value is 799.

And the “SPOT peptide array binding signal intensity” value (CaSla1-D1-D2)?
Its value is 409.

What about the “SPOT peptide array binding signal intensity” value (CaSla1-D3) of the same binder?
The value was 242.

What about the “SPOT peptide array binding signal intensity” value (ScAbp1) of the same binder?
Its value is 16.

And the “SPOT peptide array binding signal intensity” value (ScBbc1)?
The value was 7.5.

What about the “SPOT peptide array binding signal intensity” value (ScBem1-D1) of the same binder?
Its value is 1.

And the “SPOT peptide array binding signal intensity” value (ScBzz1-D1)?
The value was 13.

What about the “SPOT peptide array binding signal intensity” value (ScBzz1-D2) of the same binder?
Its value is 10.5.

What about the “SPOT peptide array binding signal intensity” value (ScCyk3) of the same binder?
Its value is 9.

What about the “SPOT peptide array binding signal intensity” value (ScFus1) of the same binder?
Its value is 510.

What about the “SPOT peptide array binding signal intensity” value (ScHof1) of the same binder?
Its value is at most 0.

And the “SPOT peptide array binding signal intensity” value (ScHse1)?
The value was 92.

And the “SPOT peptide array binding signal intensity” value (ScLsb1)?
Its value is 362.

What about the “SPOT peptide array binding signal intensity” value (ScLsb2) of the same binder?
Its value is 218.

And the “SPOT peptide array binding signal intensity” value (ScLsb3)?
The value was 5190.

What about the “SPOT peptide array binding signal intensity” value (ScLsb4) of the same binder?
The value was 3270.

And the “SPOT peptide array binding signal intensity” value (ScMyo3)?
The value was 14.

What about the “SPOT peptide array binding signal intensity” value (ScMyo5) of the same binder?
Its value is 0.75.

What about the “SPOT peptide array binding signal intensity” value (ScNbp2) of the same binder?
Its value is 348.

And the “SPOT peptide array binding signal intensity” value (ScPex13)?
The value was 234.

What about the “SPOT peptide array binding signal intensity” value (ScRvs167) of the same binder?
The value was 2170.

What about the “SPOT peptide array binding signal intensity” value (ScSho1) of the same binder?
The value was 682.

And the “SPOT peptide array binding signal intensity” value (ScSla1-D1-D2)?
Its value is 192.

What about the “SPOT peptide array binding signal intensity” value (ScSla1-D3) of the same binder?
Its value is 212.

What about the “SPOT peptide array binding signal intensity” value (SpAbp1-D1) of the same binder?
The value was 48.

What about the “SPOT peptide array binding signal intensity” value (SpBbc1) of the same binder?
The value was at most 0.

What about the “SPOT peptide array binding signal intensity” value (SpBzz1-D1) of the same binder?
Its value is 362.

What about the “SPOT peptide array binding signal intensity” value (SpBzz1-D2) of the same binder?
Its value is 5.5.

And the “SPOT peptide array binding signal intensity” value (SpCyk3)?
The value was 9.5.

What about the “SPOT peptide array binding signal intensity” value (SpHof1) of the same binder?
The value was 21.5.

And the “SPOT peptide array binding signal intensity” value (SpHof1-2)?
The value was 18.2.

And the “SPOT peptide array binding signal intensity” value (SpHof1-3)?
The value was 11.

What about the “SPOT peptide array binding signal intensity” value (SpHse1) of the same binder?
The value was 174.

What about the “SPOT peptide array binding signal intensity” value (SpLsb1) of the same binder?
Its value is 160.

What about the “SPOT peptide array binding signal intensity” value (SpLsb4) of the same binder?
Its value is 4630.

What about the “SPOT peptide array binding signal intensity” value (SpMyo1) of the same binder?
Its value is 75.

And the “SPOT peptide array binding signal intensity” value (SpNbp2)?
The value was 59.

What about the “SPOT peptide array binding signal intensity” value (SpPex13) of the same binder?
Its value is 42.5.

And the “SPOT peptide array binding signal intensity” value (SpRvs167)?
The value was 2340.

What about the “SPOT peptide array binding signal intensity” value (SpSla1-D1-D2) of the same binder?
The value was 2.5.

And the “SPOT peptide array binding signal intensity” value (SpSla1-D3)?
The value was 148.
